Data taken from the supplement of paper PMC8728848.
This is one part of a sample in which the strongest signals are shown more often than they occur.

Legend:
Assay in all cases: glycan array binding signal (z-score within array); higher = stronger binding
Details in all cases: glycan notation: IUPAC condensed, linker removed
[1] = target: Fuc(a1-2)Gal(b1-3)GlcNAc(b1-3)[Fuc(a1-2)Gal(b1-3)GlcNAc(b1-6)]GalNAc
Method in brief: (§1)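 Glycan array binding is given as a within-array Z-score, which can be read as non-binding when negative. The arrays, 3228 of them, came from the Consortium for Functional Glycomics database and were retained only where the protein sequence was available. Z-scores were averaged across arrays of the same protein sequence at different concentrations or buffers and across linkers.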

Fuc(a1-2)Gal(b1-4)Glc6S = target: Fuc(a1-2)Gal(b1-4)Glc6S
Method in brief: as §1

[2] = target: Fuc(a1-2)Gal(b1-4)GlcNAc(b1-2)Man(a1-3)[Fuc(a1-2)Gal(b1-4)GlcNAc(b1-2)Man(a1-6)]Man(b1-4)GlcNAc(b1-4)[Fuc(a1-6)]GlcNAc
Method in brief: as §1

[3] = target: Fuc(a1-2)[Gal(a1-3)]Gal(b1-3)GalNAc
Method in brief: as §1

[4] = target: Fuc(a1-2)[Gal(a1-3)]Gal(b1-4)GlcNAc(b1-3)[Fuc(a1-2)[Gal(a1-3)]Gal(b1-4)GlcNAc(b1-6)]GalNAc
Method in brief: as §1

[5] = target: Fuc(a1-2)[GalNAc(a1-3)]Gal(b1-4)GlcNAc(b1-3)Gal(b1-4)GlcNAc(b1-3)Gal(b1-4)GlcNAc
Method in brief: as §1

[6] = target: Fuc(a1-3)[Gal(b1-4)]Glc6S
Method in brief: as §1

[7] = target: Fuc(a1-3)[Gal(b1-4)]GlcNAc(b1-6)GalNAc
Method in brief: as §1

[8] = target: Fuc(a1-3)[Gal(b1-4)]GlcNAc6S
Method in brief: as §1

Gal(a1-2)Gal = target: Gal(a1-2)Gal
Method in brief: as §1

Gal(a1-4)Gal(b1-4)Glc = target: Gal(a1-4)Gal(b1-4)Glc
Method in brief: as §1

[9] = target: Gal(a1-4)Gal(b1-4)GlcNAc(b1-2)Man(a1-3)[Gal(a1-4)Gal(b1-4)GlcNAc(b1-2)Man(a1-6)]Man(b1-4)GlcNAc(b1-4)GlcNAc
Method in brief: as §1

[10] = target: Gal(b1-3)GlcNAc(b1-2)Man(a1-3)[Gal(b1-3)GlcNAc(b1-2)Man(a1-6)]Man(b1-4)GlcNAc(b1-4)GlcNAc
Method in brief: as §1

[11] = target: Gal(b1-3)GlcNAc(b1-3)Gal(b1-4)GlcNAc(b1-2)Man(a1-3)[Gal(b1-3)GlcNAc(b1-3)Gal(b1-4)GlcNAc(b1-2)Man(a1-6)]Man(b1-4)GlcNAc(b1-4)GlcNAc
Method in brief: as §1

[12] = target: Gal(b1-3)GlcNAc(b1-3)Gal(b1-4)GlcNAc(b1-6)[Gal(b1-3)GlcNAc(b1-3)]Gal(b1-4)Glc
Method in brief: as §1

[13] = target: Gal(b1-3)GlcNAc(b1-3)Gal(b1-4)[Fuc(a1-3)]GlcNAc(b1-6)[Gal(b1-3)GlcNAc(b1-3)]Gal(b1-4)Glc
Method in brief: as §1

[14] = target: Gal(b1-3)GlcNAc(b1-3)GalNAc
Method in brief: as §1

[15] = target: Gal(b1-3)GlcNAc(b1-6)Gal(b1-4)GlcNAc
Method in brief: as §1

[16] = target: Gal(b1-3)[Fuc(a1-4)]GlcNAc(b1-3)Gal(b1-4)[Fuc(a1-3)]GlcNAc
Method in brief: as §1

Gal(b1-4)GlcNAc = target: Gal(b1-4)GlcNAc
Method in brief: as §1

[17] = target: Gal(b1-4)GlcNAc(b1-3)Gal(b1-4)GlcNAc
Method in brief: as §1

[18] = target: Gal(b1-4)GlcNAc(b1-3)Gal(b1-4)GlcNAc(b1-2)[Gal(b1-4)GlcNAc(b1-3)Gal(b1-4)GlcNAc(b1-6)]Man(a1-6)[Gal(b1-4)GlcNAc(b1-3)Gal(b1-4)GlcNAc(b1-2)Man(a1-3)]Man(b1-4)GlcNAc(b1-4)GlcNAc
Method in brief: as §1

[19] = target: Gal(b1-4)GlcNAc(b1-3)Gal(b1-4)GlcNAc(b1-3)Gal(b1-4)GlcNAc(b1-3)Gal(b1-4)GlcNAc(b1-2)Man(a1-3)[Gal(b1-4)GlcNAc(b1-3)Gal(b1-4)GlcNAc(b1-3)Gal(b1-4)GlcNAc(b1-3)Gal(b1-4)GlcNAc(b1-2)Man(a1-6)]Man(b1-4)GlcNAc(b1-4)[Fuc(a1-6)]GlcNAc
Method in brief: as §1

[20] = target: Gal(b1-4)GlcNAc(b1-3)Gal(b1-4)GlcNAc(b1-3)Gal(b1-4)GlcNAc(b1-3)Gal(b1-4)GlcNAc(b1-3)Gal(b1-4)GlcNAc(b1-3)Gal(b1-4)GlcNAc(b1-2)Man(a1-3)[Gal(b1-4)GlcNAc(b1-3)Gal(b1-4)GlcNAc(b1-3)Gal(b1-4)GlcNAc(b1-3)Gal(b1-4)GlcNAc(b1-3)Gal(b1-4)GlcNAc(b1-3)Gal(b1-4)GlcNAc(b1-2)Man(a1-6)]Man(b1-4)GlcNAc(b1-4)GlcNAc
Method in brief: as §1

[21] = target: Gal(b1-4)GlcNAc(b1-3)Gal(b1-4)GlcNAc(b1-3)GalNAc
Method in brief: as §1

[22] = target: Gal(b1-4)GlcNAc(b1-3)GalNAc
Method in brief: as §1

[23] = target: Gal(b1-4)GlcNAc(b1-3)[Gal(b1-4)GlcNAc(b1-6)]Gal(b1-4)GlcNAc
Method in brief: as §1

[24] = target: Gal(b1-4)GlcNAc(b1-6)[Gal(b1-4)GlcNAc(b1-3)]GalNAc
Method in brief: as §1

B1: PX9937J-pdi-523-26-523 (Parabacteroides distasonis) (protein)
chain: EPVSSISDANYWKSPDLFKAFNIGLHGLLRSQSSYNIFVLGEPRSDIYGDQPFGGEATQGVERFSYNTINAEFTGISNFANFYTTLNQINLMIRRTNETDLLGEAEKNYYLGQAYGLRAYIYFHLLRSWGDVIITTEPTLGSELDISHLDKAASPASEVMDLIKKDIDASEKAFGGDYSYKQGKCYWSKPATLMLKGEVYLWSGRQMGGGTGDYTVAKTALQDLQQNGNLKLQEKFTDVFSFNNKENSEMIFALHSGKEDDFMMWRDYNWRNNMVPQREYMAGYCDETGTPFLEIPGYNLQGLMRYQVKKDHYLKSFREGDTRLKGTLKAVYKKHEDGTLEYIAPIQYKFQGTTLEGSNERSWYDDYPIYRYADALLLLAEAKALLGEDPSTEINAVRERAYGSEYFNAHKNEVAYPNDKGSFYNDNPFEAGDENVMEAILKERLREFFFEGKRWYDLRRFGKDYVLKYTTAQESRLLWPINEGALTNNPALKQTPGY
- glycan array binding signal (z-score) [1]: -0.127
- glycan array binding signal (z-score) (Fuc(a1-2)Gal(b1-4)Glc6S): -0.759
- glycan array binding signal (z-score) [2]: 0.953
- glycan array binding signal (z-score) [3]: -0.16
- glycan array binding signal (z-score) [4]: -0.426
- glycan array binding signal (z-score) [5]: -0.377
- glycan array binding signal (z-score) [6]: -0.103
- glycan array binding signal (z-score) [7]: -0.093
- glycan array binding signal (z-score) [8]: 5.71
- glycan array binding signal (z-score) (Gal(a1-2)Gal): -0.363
- glycan array binding signal (z-score) (Gal(a1-4)Gal(b1-4)Glc): 0.596
- glycan array binding signal (z-score) [9]: 2.9
- glycan array binding signal (z-score) [10]: -0.12
- glycan array binding signal (z-score) [11]: 3.05
- glycan array binding signal (z-score) [12]: 0.461
- glycan array binding signal (z-score) [13]: -0.698
- glycan array binding signal (z-score) [14]: -0.708
- glycan array binding signal (z-score) [15]: -0.374
- glycan array binding signal (z-score) [16]: -0.34
- glycan array binding signal (z-score) (Gal(b1-4)GlcNAc): 0.078
- glycan array binding signal (z-score) [17]: -0.225
- glycan array binding signal (z-score) [18]: 10.4
- glycan array binding signal (z-score) [19]: 0.026
- glycan array binding signal (z-score) [20]: 8.6
- glycan array binding signal (z-score) [21]: 6.57
- glycan array binding signal (z-score) [22]: -0.086
- glycan array binding signal (z-score) [23]: -0.21
- glycan array binding signal (z-score) [24]: -0.149
